Rows were chosen to be rich in hits. Some 2.8% of all compounds tested hit in one or more screens of this group.
SIRT5 inh – SIRT5 desuccinylase inhibitors, primary screen, biochemical, fluorescence imaging, single point, set 5; NAD-dependent protein deacylase sirtuin-5, mitochondrial (Homo sapiens), Q9NXA8; Purified SirT5, succinyl-peptide AMC, trypsin-coupled fluorescence; inhibition, % at 15 µM; 1.1% of 330,000 active; in the data active means inhibition above about 15%
PvdQ inh – P. aeruginosa PvdQ acylase inhibitors, primary screen, biochemical, fluorescence, plate reader and imaging, single point. 0.063% of 340,000 active. AID 488965, 2010. purified PvdQ acylase. inhibition, % at 10 µM. PvdQ acylase [Pseudomonas aeruginosa LESB58]; in the data active means inhibition above about 30%, passing the limit was not always enough;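 further: 0% = vehicle neutral wells and 100% = reference inhibitor wells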
PglD inh – C. jejuni PglD acetyltransferase inhibitors, primary screen, biochemical, DTNB colorimetric, single point. 0.098% of 360,000 active. purified PglD enzyme, DTNB colorimetric CoA detection. inhibition, % at 12.5 µM; in the data active means inhibition above about 16%, passing the limit was not always enough
CDK5 p35 inh – inhibitors of human CDK5/p35 kinase, primary screen, biochemical, single concentration; Cyclin-dependent kinase 5 (Homo sapiens) + Cyclin-dependent kinase 5 activator 1 (Homo …; Recombinant CDK5/p35, ADP-Glo luminescence, 60 min; inhibition, % at 10 µM; 0.01% of 330,000 active; AID 488839, 2010;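 active means highest replicate inhibition of at least 50% and at least 75% of replicates reaching 50%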;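 further: plate controls were DMSO neutral control for no effect and GW8510 at 10 µM for full effect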
Target sequence (Q00535 whole entry, looked up): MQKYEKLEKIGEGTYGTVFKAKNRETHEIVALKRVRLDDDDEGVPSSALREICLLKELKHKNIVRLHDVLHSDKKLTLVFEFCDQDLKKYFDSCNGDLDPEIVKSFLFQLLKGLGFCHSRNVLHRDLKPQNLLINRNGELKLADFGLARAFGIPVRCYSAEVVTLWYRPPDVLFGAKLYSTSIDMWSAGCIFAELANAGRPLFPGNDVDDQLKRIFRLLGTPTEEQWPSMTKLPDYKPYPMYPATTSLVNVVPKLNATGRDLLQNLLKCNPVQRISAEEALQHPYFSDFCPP
Target sequence (Q15078 whole entry, looked up): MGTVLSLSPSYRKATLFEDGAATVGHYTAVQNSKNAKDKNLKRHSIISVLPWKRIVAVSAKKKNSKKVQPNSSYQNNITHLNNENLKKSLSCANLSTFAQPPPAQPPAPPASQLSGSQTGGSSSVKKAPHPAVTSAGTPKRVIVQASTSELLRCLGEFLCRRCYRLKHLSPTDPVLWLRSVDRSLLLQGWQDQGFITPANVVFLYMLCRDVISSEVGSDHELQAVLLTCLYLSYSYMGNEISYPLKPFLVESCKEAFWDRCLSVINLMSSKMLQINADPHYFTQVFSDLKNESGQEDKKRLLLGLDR
FGF22 binding – binders of human FGF22 protein, primary screen, FGF22 synaptogenesis inhibitor project, biophysical, thermal shift, single point; Fibroblast growth factor 22 (Homo sapiens), Q9HCT0; recombinant FGF22 thermal shift, SYPRO orange fluorescence; percent of sucrose octasulfate shift, DMSO zero; activity (Tm shift, normalised), % at 9.99 µM; 1.5% of 340,000 active;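 active means mean Tm shift, scaled 0 neutral to 100 positive control, at about 1.3% or above, every replicate too, limit read from the data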
dFosB activator – activators of delta FosB homodimer, primary screen, biochemical, fluorescence polarization, TAMRA-CDK5 oligo, single point | Protein FosB (Mus musculus), P13346 | purified delta FosB; percent of positive-control signal above neutral wells | activation, % at 25 µM | 0.99% of 340,000 active;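 active means mean activation above about 17%, with every replicate also reaching it, limit read from the data, passing the limit was not always enough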
An asterisk follows results filed as active; / = not tested or not shown.

SMILES | SIRT5 inh | PvdQ inh | PglD inh | CDK5 p35 inh | FGF22 binding | dFosB activator
COCC(=O)Nc1ccc2c(c1)OC[C@H](C)N(C(=O)C1CCCC1)C[C@@H](C)[C@H](OC)CN(C)C2=O | / | / | -1.3 | / | / | /
O=C(O)CCCN1C(=O)c2ccc(C(=O)c3cccc([N+](=O)[O-])c3)cc2C1=O | 0.1 | 15.8 | -10.5 | 0.5 | 43.3* | 3.5
O=C(NC1CCSC1)c1cccc(Cl)c1 (configuration not stated) | -7.9 | 80.7* | -4.1 | -0.8 | -0.1 | 1.3
CCOC(=O)c1ccc(S(=O)(=O)N2CCN(C(=O)c3nn(C)c(=O)c4ccccc34)CC2)cc1 | -8.8 | -2.0 | / | 1.4 | 43.1* | -8.2
C[C@H]1CCCCO[C@H](CN(C)Cc2ccc(C(F)(F)F)cc2)[C@@H](C)CN([C@@H](C)CO)C(=O)c2cc(NS(=O)(=O)c3ccc(Cl)cc3)ccc2O1 | 19.1* | / | 1.2 | / | -0.5 | /
CO[C@H]1CN(C)C(=O)c2cc(NC(=O)c3ccccc3)ccc2OC[C@H](C)N(CC2CC2)C[C@@H]1C | / | / | -1.5 | / | / | /
CC(C)(C)c1ccccc1OCCCCCn1ccnc1 | -6.7 | -16.7 | / | -3.2 | 43.9* | -8.9
CC(C)CC(NS(=O)(=O)c1ccc2[nH]c(=O)c(=O)[nH]c2c1)C(=O)O (configuration not stated) | 2.5 | 1.2 | / | 1.7 | 0.4 | 3.9
COc1ccccc1NS(=O)(=O)c1ccc(C)c(C(=O)Nc2ccc(S(=O)(=O)Nc3onc(C)c3C)cc2)c1 | 1.9 | -13.5 | 6.9 | -2.5 | 0.3 | -5.5
CC(/C=C1\SC(=S)N(NC(=O)c2ccc(C)cc2)C1=O)=C\c1ccccc1 | / | 6.5 | -5.4 | -1.8 | / | -9.1
COc1cc(O)c2c(c1)oc(=O)c1c3cc(O)c(O)cc3oc21 | 23.1* | / | / | / | 0.2 | /
CC(Sc1nnc2ccccn12)C(=O)Nc1ccc(Cl)cn1 (configuration not stated) | / | -3.1 | 6.6 | 3.5 | / | 1.3
O=C(NNS(=O)(=O)c1ccc(Br)cc1)C1CCCCC1 | -0.6 | 1.7 | / | 2.3 | 43.0* | 7.8
CC(=O)NCCC(=O)N1CCCC(CNC(=O)c2ccc(-c3ccccc3)cc2)C1 (configuration not stated) | -2.5 | 0.2 | / | -1.2 | 43.3* | -2.5
O=C(OCc1cc([N+](=O)[O-])cc2c1OCOC2)c1cccnc1SC(F)F | 0.1 | -4.7 | / | -0.9 | -0.1 | -10.2
Cc1ccc(NC(=S)/N=C(\N)Nc2nc(C)c3cc(C)ccc3n2)c(C)c1 | -0.3 | 2.1 | -1.5 | -0.9 | 0.2 | 0.7
CC=Cc1ccc2n(c1=O)C[C@@H]1[C@@H](CO)[C@H](C(=O)NCCOC)[C@H]2N1Cc1nccs1 (mixture of isomers) | -33.2 | / | 18.7* | / | 0.3 | /
CCOc1ccc(N(CC(=O)Nc2ccc(C)c(F)c2)C2=NC3CS(=O)(=O)CC3S2)cc1 (configuration not stated) | 15.5* | 1.4 | -0.8 | / | -0.1 | 10.1
COCC(=O)N1[C@H](C#N)[C@@H](c2ccccc2-c2cccc(F)c2)[C@H]1CO | -2.0 | / | / | / | 0.0 | /
Cc1oc(-c2ccccc2F)nc1CS(=O)CC(=O)NCc1ccccn1 (configuration not stated) | -0.9 | 7.8 | -2.6 | 1.2 | 44.1* | -2.6
CCCn1c(SCC(=O)Nc2ccc3c(c2)OCO3)nc2c1c(=O)n(C)c(=O)n2C | 24.6* | 16.9 | 0.1 | -0.6 | / | 5.3
C[C@H](CO)N1C[C@H](C)[C@@H](CN(C)CC2CCCCC2)Oc2c(NC(=O)Cc3ccccc3)cccc2C1=O | 20.5* | 8.3 | -2.3 | 1.0 | -0.4 | -11.6
CCC1CN(C(=O)N2CCC(C(=O)Nc3ccccc3F)CC2)c2ccccc2O1 (configuration not stated) | 19.3* | 6.6 | 0.1 | 2.6 | -0.2 | -6.9
Cc1cccc(N2CCN(C(=O)c3ccc4nc[nH]c4c3)CC2)c1C | 30.5* | -18.4 | 4.1 | 1.0 | 0.1 | -8.6
C[C@@H]1CN([C@@H](C)CO)C(=O)c2cc(NS(=O)(=O)c3cn(C)cn3)ccc2O[C@@H](C)CCCCO[C@@H]1CN(C)C(=O)Nc1ccc(F)cc1 | -0.5 | / | 13.4 | / | 0.1 | /
SMILES | SIRT5 inh | PvdQ inh | PglD inh | CDK5 p35 inh | FGF22 binding | dFosB activator
C/C=C/c1cccc(-c2nc(C(=O)NCCC)cc3c2[C@@H](CCO)N([S@](=O)C(C)(C)C)C3)c1 | -1.4 | / | / | / | 0.1 | /
O=C(Nc1cc(S(=O)(=O)N2CCOCC2)ccc1O)c1ccc(NS(=O)(=O)c2ccc(Cl)s2)cc1 | 4.0 | 2.6 | / | -1.3 | 0.0 | -1.3
O=C(Nc1ccc(F)cc1)N1C[C@@H]2[C@H](c3ccccc31)[C@H](CO)N2C(=O)c1ccc(F)cc1 | -1.5 | / | -0.7 | / | 0.3 | /
O=C(Nc1cccc(Cl)c1)OCCOCCOC(=O)Nc1cccc(Cl)c1 | 1.7 | -17.7 | 2.3 | 1.0 | 0.0 | -9.1
COc1ccc(C(=O)Nc2ccc3c(c2)OC[C@@H](C)N(C(C)=O)C[C@@H](C)[C@H](OC)CN(C)C3=O)cc1 | -1.1 | / | 2.5 | / | 0.2 | /
CN1CCN(C(=O)C[C@H]2CC[C@H](NS(=O)(=O)c3cccc(F)c3)[C@@H](CO)O2)CC1 | -0.3 | / | -0.9 | / | 0.1 | /
Cc1ccc2c(c1)C1CN(C)CCC1N2S(=O)(=O)c1cccc(C(F)(F)F)c1 (configuration not stated) | 6.3 | -12.0 | -0.1 | -0.8 | 0.1 | 5.5
COc1ccc(S(=O)(=O)N(C)C[C@@H]2Oc3ncc(C#CCN(C)C)cc3C(=O)N([C@H](C)CO)C[C@@H]2C)cc1 | 20.8* | / | -0.7 | / | 0.1 | /
CC1=C(C(=O)N(C(C)C)C(C)C)CC(CC(=O)NCCCN(C)C)C(=O)N1CCC1=CCCCC1 (configuration not stated) | 22.6* | / | -3.1 | / | 0.0 | /
O=C(C[C@H]1C=C[C@H](NS(=O)(=O)c2ccc(F)cc2)[C@H](CO)O1)N1CCC(Cc2ccccc2)CC1 | 0.7 | / | 3.1 | / | -0.1 | /
NC1=NC(=O)/C(=C/c2cc(Br)c(O)c(Br)c2)S1 | 4.6 | -1.4 | / | -0.6 | 2.0* | -1.4
Nc1n[nH]c2cc(=O)n(-c3cccc(C(F)(F)F)c3)nc12 | 0.8 | -12.3 | -0.3 | 6.3 | 43.4* | -1.0
Cc1ccc(-c2cnc3c(c2)C(=O)N([C@@H](C)CO)C[C@@H](C)[C@H](CN(C)C)O3)cc1 | -1.4 | / | -1.7 | / | 0.2 | /
C[C@@H]1CN([C@@H](C)CO)C(=O)c2cc(NS(=O)(=O)c3ccccc3)ccc2O[C@H]1CN(C)C(=O)Nc1cccc2ccccc12 | -2.8 | / | 1.6 | / | 0.3 | /
O=C(C[C@H]1C[C@H]2c3cc(NC(=O)Nc4ccccc4)ccc3O[C@H]2[C@@H](CO)O1)NCc1ccncc1 | 17.8* | / | 1.5 | / | -0.2 | /
COc1ccc([C@H]2N[C@]3(CCCN(Cc4ccc(C)cc4)C3=O)[C@H]3C(=O)N(C)C(=O)[C@@H]23)cc1 | 39.0* | / | 3.0 | / | -0.1 | /
